Screening data as filed in PubChem BioAssay.
12-LOX inh: inhibitors of human 12S-lipoxygenase ALOX12. P18054. purified 12hLO, xylenol orange hydroperoxide absorbance. Potency, µM (highest dose often 108 µM), without a hit: at the highest dose activity change, negative = inhibition, hits mostly inhibitors. actives 1.1% (n = 580,000); also: % is scaled to controls: 0 for no effect and ±100 for the full control effect
Target sequence (P18054 whole entry, looked up): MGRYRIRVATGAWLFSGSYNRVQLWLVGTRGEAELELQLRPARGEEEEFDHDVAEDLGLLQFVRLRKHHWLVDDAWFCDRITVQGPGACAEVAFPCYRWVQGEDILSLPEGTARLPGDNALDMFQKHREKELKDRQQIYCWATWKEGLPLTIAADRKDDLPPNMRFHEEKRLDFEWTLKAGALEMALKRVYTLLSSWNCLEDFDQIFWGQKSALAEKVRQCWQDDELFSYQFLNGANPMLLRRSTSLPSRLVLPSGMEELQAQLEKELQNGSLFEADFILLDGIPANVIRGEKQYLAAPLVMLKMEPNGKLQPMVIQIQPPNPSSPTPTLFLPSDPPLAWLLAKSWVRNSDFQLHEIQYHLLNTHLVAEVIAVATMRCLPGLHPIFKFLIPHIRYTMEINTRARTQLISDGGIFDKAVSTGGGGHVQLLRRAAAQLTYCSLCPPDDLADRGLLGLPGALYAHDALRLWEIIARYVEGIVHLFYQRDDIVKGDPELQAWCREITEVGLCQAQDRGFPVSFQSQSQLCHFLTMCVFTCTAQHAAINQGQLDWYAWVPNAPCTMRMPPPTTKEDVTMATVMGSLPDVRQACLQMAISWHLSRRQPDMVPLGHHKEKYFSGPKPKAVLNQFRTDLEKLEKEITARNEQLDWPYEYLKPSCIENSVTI
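Purified human 12hLO at 150 nM in 25 mM Hepes, 0.01% Triton X-100, pH 7.0, preincubated 15 min at room temperature with compound. Reaction started with 40 uM arachidonic acid, 30 min at room temperature. Hydroperoxide measured by Fe-xylenol orange, 573/405 nm absorbance ratio.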
gsp antag: antagonists of gsp mutant (McCune-Albright syndrome); gsp-mutant cells, cAMP HTRF, 30 min; Potency, µM (titrated, usually from 76.9 µM), inactives show at the top dose activity change, negative = inhibition, hits mostly inhibitors; actives 0.4% (n = 340,000); AID 624288; calls by dose curve; cell line not stated here;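 also: intracellular cAMP measured with PDE inhibitor Ro 20-1724 present during compound exposure; % is scaled to controls: 0 for no effect and ±100 for the full control effect; nearly all actives have a fitted effect of over 65% in size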
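Cells, 2000/well, grown 16–24 h in DMEM 10% FBS with 0.5 mg/ml G418, then compounds plus […] (300 uM addition stock), 30 min at 37C. cAMP read by HTRF (cAMP-d2 and anti-cAMP antibody-K in lysis buffer) after 30 min RT.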
gsp ag: gsp mutant agonism | gsp mutant cells, cAMP HTRF, 30 min | Potency, µM (highest dose often 76.9 µM), for the others: at the top dose activation (cAMP increase), hits mostly activators | actives 0.13% (n = 340,000) | AID 624287; active = well fitted activation curve with a large enough effect; inconclusive = small, poorly fitted or top-dose-only effect, or another doubt; inactive = no such curve, though single readings can be large or run the other way; cell line not stated here;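 also: phosphodiesterase inhibitor Ro 20-1724 added with compounds to block cAMP breakdown; nearly all actives have a fitted effect of over 60% in size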
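Cells stably selected in G418 were plated at 2000/well, grown 16-24 hr, then given compounds in DMSO with the PDE inhibitor […] (300 uM solution added) for 30 min at 37C; cAMP was read by HTRF.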
Mito fusion act: mitochondrial division inhibition or fusion activation. S. cerevisiae fusion-defective mutant growth rescue, CellTiterGlo 48 h. Potency, µM (top dose mostly 46.1 µM), without a hit: top-dose growth rescue (activation), most hits filed as activators. actives 0.23% (n = 320,000). AID 485298; also: % of control where 0% means no effect; nearly all actives have a fitted effect of over 45% in size
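Growth-rescue viability read-out: after 48 h at the non-permissive 37C in glycerol/ethanol YPEG, yeast mitochondrial fusion mutants are measured by CellTiterGlo luminescence; compounds (23 nl pinned per well) restoring growth score as division inhibitors or fusion activators.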
FUS suppressor: suppressors of FUS proteinopathy in yeast; actives 0.24% (n = 390,000); AID 1347120; S. cerevisiae FUS-expressing, growth rescue, OD600, 24 h; Potency, µM (titrated, usually from 76.6 µM), actives largely listed as activators;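 also: plate controls were DMSO vehicle for no effect and reference control for full effect; nearly all actives have a fitted effect of over 55% in size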
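Yeast FUS proteinopathy model; galactose-induced FUS (2%), starting OD 0.005. Cpds in dilution series, 24hr, 30C, 99% humidity. Abs 600 nm growth. Pos ctrl CP55940 (top 92uM final); neg ctrl DMSO.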
Starred values were filed as active, the others as inactive; i = inactive; ? = inconclusive; / = no result shown; [ ] = remark or other dose. Most compounds without a hit are left out; they make up all but 1.6% or so of the library. Unless noted, calls follow the shape of the dose curve; as a rule, active = well fitted curve in the direction sought with a large enough effect; inconclusive = small, poorly fitted or top-dose-only effect, or another doubt; inactive = no such curve, though single readings can be large; an effect the other way counts as inactive or inconclusive. Potency is read from the fitted curve at half-maximal effect.

SMILES	12-LOX inh	gsp antag	gsp ag	Mito fusion act	FUS suppressor
CC(=O)Nc1ccc(S(=O)(=O)Nc2ccccc2C(=O)NCc2cccnc2)cc1	-7%	10%	-1%[15.4 µM]	10µM*	i
COc1ccc2c(c1)C(=NNc1ccc(C(=O)O)cc1)c1cc(OC)ccc1-2	0%	-19%	13µM*	-21%	i
CCOc1ccccc1-n1cnc2cc(C(=O)NCC(OCC)OCC)ccc21	-4%	/	/	/	/
CC(=O)/C(N=Nc1nc2c([nH]1)c(=O)n(C)c(=O)n2C)=C(\C)O	456%	-2%	-1%[15.4 µM]	2%	2.2µM*
NCCCC[C@@H]1NC(=O)[C@H](CCC(=O)O)NC(=O)c2cc([N+](=O)[O-])cc(I)c2SC[C@@H](C(=O)NCC(N)=O)NC1=O	40µM*	9%	/	2%	i
Cc1cc(C(=O)NC(C)c2ccccc2Cl)c2cnn(C(C)C)c2n1 (configuration not stated)	-12%	/	/	/	/
Cc1nc2cccnc2n1CC1CCCN(S(=O)(=O)c2ccc(C(F)(F)F)cc2)C1 (configuration not stated)	20%	/	/	/	/
Cn1c(=O)c2c(nc(N3CCCCC3)n2CCCNC2=NCCCC2)n(C)c1=O	?	21%	13µM*	0%	/
CCOc1c(/C=C(\C#N)C(N)=O)c2ccccc2n1CC	-12%	-2%	16%	4%	/
COc1ccc2ccccc2c1C1CC(=O)N2CN(Cc3ccco3)CSC2=C1C#N (configuration not stated)	?	?	-4%	-3%	?
CCCCCCn1nc(C(=O)NCc2ccc(C(=O)OC)cc2)c2ccccc2c1=O	5%	/	/	/	/
COc1ccc(S(=O)(=O)Nc2ccc3c(c2)C(=O)N([C@H](C)CO)C[C@H](C)[C@@H](CN(C)C(=O)Nc2ccc(F)cc2)OCCCC[C@H](C)O3)cc1	-12%	/	-54%	/	25µM*
CCCCn1c(=S)[nH]c2c(=O)n(C)c(=O)n(C)c21	45µM*	/	?	/	i
O=C(O)c1ccccc1-c1ccccc1C(=O)Nc1ccc(-c2nc3cc(Cl)ccc3o2)cc1	45µM*	-22%	12%	6%	?
O=C(/C=C/c1cccs1)N(Cc1ccco1)C1CC1	-52%	/	/	/	/
COCC1CN(C)CC12CCN(C(=O)Cc1ccc(OC)cc1)CC2 (configuration not stated)	46%	/	/	/	/
COc1ccc2c(c1)C(=O)/C(=C/c1ccc(Br)cc1)CC2	-23%	/	/	/	/
Cc1cc(N2C(=O)C(O)=C(C(=O)c3cc4ccccc4o3)C2c2cccc(Br)c2)no1 (configuration not stated)	45µM*	2%	6.3µM*	10%	i
O=C(Nc1cccc(-c2nnc3n2CCCC3)c1)c1ccc(F)cc1	24%	/	/	/	/
Cc1cc(C)c2cc(CN(Cc3nnnn3C3CCCCC3)CC3CCCO3)c(=O)[nH]c2c1 (configuration not stated)	11µM*	-34%	1%	14%	i
COc1cc(-c2csc(NC3CC3)n2)ccc1OC(F)F	25µM*	/	/	/	/
COc1ccc(-c2nc3cc(NC(C)=O)ccc3o2)cc1OC	39%	/	/	/	/
CSc1cccc(NC(=S)N2CCCN(Cc3cccc(Cl)c3)C2)c1	35µM*	0%	4%[15.4 µM]	-2%	i
O=c1c(Cl)c(N2CCN(Cc3nc(-c4ccccc4Cl)no3)CC2)cnn1-c1ccccc1	34%	/	/	/	/
CCOC(=O)c1c(NC(=O)c2ccccc2C(=O)O)sc2c1CCCC2	-8%	-17%	0%[15.4 µM]	6%	i
SMILES	12-LOX inh	gsp antag	gsp ag	Mito fusion act	FUS suppressor
COc1ccc2cc(CNc3ccc(C)cc3)c(=O)n(CC(=O)Nc3ccc(C)cc3C)c2c1	7.9µM*	/	/	/	/
O=C(Cc1ccccc1)Nc1ccc(Br)c(Cl)c1	-18%	10%	18%	14µM*	i
CC(=O)N1CCC([C@@H]2CN(Cc3ccccc3C(F)(F)F)C[C@H]2CO)CC1	35%	/	/	/	/
CCNC(=O)C1CCCN(C(=O)c2cccs2)CC1 (configuration not stated)	23%	/	/	/	i
O=C(Cc1ccc2c(c1)OCCCO2)NC1CCCc2c1[nH]c1ccccc21 (configuration not stated)	50µM*	/	/	/	/
COc1ccc(Nc2nc(N3CCCC3)c3ccccc3n2)cc1	?	-10%	8%	-26%	/
O=C1c2c(O)ccc(O)c2C(=O)c2c(NCCNCCO)ccc(NCCNCCO)c21	14%	?	-3%	-13%	28µM*
Cc1nc2ccccc2cc1C(=O)NCc1ccccc1	98%	-5%	-2%[15.4 µM]	/	i
COc1ccc(Br)cc1CN1CCN(Cc2c[nH]c3ccccc23)CC1	?	3%	3%[15.4 µM]	-68%	i
CC(=O)c1cccc(-c2cnc3ccc(-c4cccc(CO)c4)nn23)c1	-6%	/	/	/	/
Cc1csc(NC(=O)CCc2ncc(-c3ccccc3F)o2)n1	2%	/	/	/	/
CO/C=C\C=C/c1nnn(-c2ccc(Cl)cc2)n1	35µM*	-4%	2%	27%	i
NC(=O)NC(=O)COC(=O)c1cc(-c2ccco2)nc2ccccc12	14µM*	/	/	/	/
CCCC(=O)N1CCN(CCNc2cc(=O)oc3ccccc23)CC1	35%	/	/	/	/
O=C1Nc2ccc(I)cc2/C1=C/c1cc(Br)c(O)c(Br)c1	?	/	/	0.46µM*	/
O=[N+]([O-])c1ccc(-c2cnc(SCc3ccccc3Cl)[nH]2)cc1	1%	-10%	-4%	-4%	i
COCCCNc1nc2ccccc2nc1NS(=O)(=O)c1ccc(OC)cc1	?	12%	-2%[15.4 µM]	-6%	i
CSc1cccc(Nc2ncncc2-c2nc(-c3ccccc3)no2)c1	52%	/	/	/	/
COc1ccc(S(=O)(=O)N(c2onc(C)c2Cl)S(=O)(=O)c2ccc(OC)c(OC)c2)cc1OC	18µM*	-1%	9%	3%	i
N#Cc1ccc(Oc2cccc(F)c2)cc1	-30%	/	/	/	/
CCN1c2cc(C(=O)Nc3ccc(Cl)c(C)c3)ccc2C(=O)N2CCCCCC21 (configuration not stated)	4%	/	/	/	/
Nc1nc(-c2cccnc2)nc2sc3c(c12)CCCC3	-11%	6%	25%	-14%	i
CCc1c(C(=O)N2CCc3c(c(C(=O)O)nn3CC3CC3)C2)csc1C	35µM*	/	/	/	/
COc1cccc(/C=C(/C#N)C(=O)c2c(Cl)cccc2Cl)c1	7.1µM*	/	/	/	/
CC1(C)CC(=O)C(C(C2=C(O)CC(C)(C)CC2=O)c2ccc(Br)s2)C(=O)C1 (configuration not stated)	16µM*	-25%	?	-1%	i
